# Values without a mark were called inactive. Inconclusive results are not listed. A call without a number means that no potency is given here. The source made the active and inactive calls. Calls come from the whole dose curve; as a rule, active = well fitted curve in the direction sought with a large enough effect; inconclusive = small, poorly fitted or top-dose-only effect, or another doubt; inactive = no such curve, though single readings can be large; an effect the other way counts as inactive or inconclusive.
# Key:
# [1] = biological target: Phospholipid hydroperoxide glutathione peroxidase GPX4 (Homo sapiens) (UniProt P36969); test: Primary qHTS Assay for Inhibitors of Recombinant Selenoprotein Glutathione Peroxidase 4 (GPX4) (AID 1845192); note: nearly all actives have a fitted effect of over 65% in size; for activity change, negative = inhibition: series mostly up to about 50 µM
# Sequence of Phospholipid hydroperoxide glutathione peroxidase GPX4 (Homo sapiens) (P36969 whole entry, looked up): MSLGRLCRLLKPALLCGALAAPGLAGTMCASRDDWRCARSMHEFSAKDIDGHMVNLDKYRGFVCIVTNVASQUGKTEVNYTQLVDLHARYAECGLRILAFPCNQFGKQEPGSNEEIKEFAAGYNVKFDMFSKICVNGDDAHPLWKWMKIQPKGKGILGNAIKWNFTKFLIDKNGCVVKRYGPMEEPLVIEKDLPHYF
# Procedure, shortened: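 GR-coupled readout: 100 nM GR, 1 mM GSH, 0.5 mM NADPH; NADPH fluorescence (ex 340/em 450 nm) read at t=0 and after 15 min RT. GPX4 200 nM, preincubated 30 min with compound; substrate 0.5 mM CHP.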
# [2] = biological target: Luciferin 4-monooxygenase (Photinus pyralis) (UniProt P08659); test: Primary firefly luciferase (FLuc) qHTS assay for identification of artifact compounds. (AID 1845220); note: nearly all actives have a fitted effect of over 60% in size; for activity change, negative = inhibition: series mostly up to about 54 µM
# Procedure, shortened: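 In this counter-screen for luciferase artifacts, test compounds met substrate (10 uM each luciferin and ATP) before 10 nM enzyme started the reaction. Light output was measured 5 min later.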
# [3] = Primary fluorescence-based thiol-reactive (MSTI) qHTS assay for identification of artifact compounds. (AID 1845221); note: nearly all actives have a fitted effect of over 65% in size; note: potency is the fitted concentration of half-maximal effect;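 for activity change, negative = thiol reactive: series mostly up to about 54 µM; thiol-reactive compounds lower the probe fluorescence signal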
# Procedure, shortened: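 In PBS pH 7.4 with 2% DMSO, each compound met 4 uM MSTI for one hour at ambient temperature, shielded from light, before fluorescence detection.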
# [4] = tested on: Nanoluciferase (engineered Oplophorus gracilirostris luciferase); test: Primary Nanoluciferase (NLuc) qHTS assay for identification of artifact compounds. (AID 1845222);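 note: NLuc secreted into diluted conditioned medium of S16 cells; series mostly up to about 54 µM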
# Procedure, shortened: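 Using secreted nanoluciferase in S16 culture medium (0.22 um filtered, 1:55 dilution), compounds were preincubated 15 min at RT. Signal was generated with Nano-Glo reagent (1:100) over 5 min.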
# [5] = Primary redox qHTS assay for identification of artifact compounds. (AID 1845223)
# Procedure, shortened: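 Amplex Red (25 uM) and HRP (250 mU/mL) in HBSS, with compounds for 15 min, then 250 uM DTT for 30 min, room temperature, dark. Fluorescence 525/598 nm read; normalized to DMSO and 10 uM DA3003; Hill fit.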
smiles,measurement,setting,value
CC(C)CCC1(O)C(=O)C(C)(C)C(O[C@@H]2O[C@H](CO)[C@@H](O)[C@H](O)[C@H]2O)C(C)(C)C1O (stereo not given in full),Potency,[1],inactive
same,Potency,[2],inactive
same,Potency,[3],2.32 µM (active)
same,Potency,[4],inactive
same,Potency,[5],inactive
Cc1noc(=O)c2ccc(NC(=O)C(O)(CC(C)(C)c3cccc4c3OCC4)C(F)(F)F)cc12 (stereo not given),Potency,[1],inactive
same,Potency,[2],inactive
same,Potency,[3],inactive
same,Potency,[4],inactive
same,Potency,[5],inactive
C[C@]12C=C[C@@]3(CCC4[C@](C)(CO)CCC[C@@]4(C)C3CC1)C2 (stereo not given in full),Potency,[1],inactive
same,Potency,[2],inactive
same,Potency,[3],inactive
same,Potency,[4],inactive
same,Potency,[5],inactive
CCC(C)C(=O)OC1CC(O)C23C4OCC5(C(O)CC2C1(C)C(O)O4)C3C(=O)CC1(C)C(c2ccoc2)CC2OC215 (stereo not given),Potency,[1],inactive
same,Potency,[2],inactive
same,Potency,[3],inactive
same,Potency,[4],inactive
same,Potency,[5],inactive
CC/C=C/CC1=C(CCCCC(CCC(=O)O)OC(C)=O)CCC1=O (stereo not given),Potency,[1],inactive
same,Potency,[2],inactive
same,Potency,[3],inactive
same,Potency,[4],inactive
same,Potency,[5],inactive
CC(C)(C)c1ccc(S(=O)(=O)NCc2ccc(C(=O)Nc3cccnc3)cc2)cc1,Potency,[1],inactive
same,Potency,[2],inactive
same,Potency,[3],inactive
same,Potency,[4],inactive
same,Potency,[5],inactive
O=C(NCC(O)CO)c1ccncc1Nc1ccc(I)cc1F (stereo not given),Potency,[1],inactive
same,Potency,[2],inactive
same,Potency,[3],inactive
same,Potency,[4],inactive
same,Potency,[5],inactive
C[C@@H]1CN(Cc2ncccn2)C[C@H]1c1nc2c(cnn2C2CCOCC2)c(=O)[nH]1,Potency,[1],inactive
same,Potency,[2],inactive
same,Potency,[3],inactive
same,Potency,[4],inactive
same,Potency,[5],inactive
C=CC1C(OC2OC(CO)C(O)C(O)C2O)OC=C(C(=O)OC)C1CC(=O)OCC1C(C)C(O)CC1C(CO)COC(=O)CC1C(C(=O)O)=COC(OC2OC(CO)C(O)C(O)C2O)/C1=C\C (stereo not given),Potency,[1],inactive
same,"activity change, negative = inhibition",[2],-4.67% [at 11.6 µM]
same,"activity change, negative = thiol reactive",[3],7.86% [at 11.5 µM]
same,"activity, negative = inhibition",[4],-0.732% [at 11.6 µM]
same,redox activity (% of DA3003),[5],14.1% [at 11.5 µM]
CC1(C)CC[C@]2(CO[C@@H]3O[C@H](CO)[C@@H](O)[C@H](O)[C@H]3O)[C@@H](O)C[C@]3(C)C(=CCC4[C@@]5(C)CC[C@H](O[C@@H]6O[C@H](CO[C@@H]7O[C@H](CO[C@@H]8OC[C@@H](O)[C@H](O)[C@H]8O)[C@@H](O)[C@H](O)[C@H]7O)[C@@H](O)[C@H](O)[C@H]6O)C(C)(C)C5CC[C@]43C)[C@@H]2C1 (stereo not given in full),Potency,[1],inactive
same,"activity change, negative = inhibition",[2],-4.11% [at 11.6 µM]
same,"activity change, negative = thiol reactive",[3],75.4% [at 11.5 µM]
same,"activity, negative = inhibition",[4],0.495% [at 11.6 µM]
same,redox activity (% of DA3003),[5],13.8% [at 11.5 µM]
COc1cc(C(=O)OC[C@@]2(O)CO[C@@H](O[C@H]3[C@H](Oc4ccc(C(=O)O)cc4OC)O[C@H](CO)[C@@H](O)[C@@H]3O)[C@@H]2O)ccc1O,Potency,[1],inactive
same,Potency,[2],inactive
same,Potency,[3],inactive
same,Potency,[4],inactive
same,Potency,[5],inactive
COc1cc2c(cc1OC)CC(=O)N(CCCNC[C@H]1Cc3cc(OC)c(OC)cc31)CC2,Potency,[1],inactive
same,Potency,[2],inactive
same,Potency,[3],inactive
same,Potency,[4],inactive
same,Potency,[5],inactive
CN(C)CC1CCOC1(c1ccccc1)c1ccccc1 (stereo not given),Potency,[1],inactive
same,Potency,[2],inactive
same,Potency,[3],inactive
same,Potency,[4],inactive
same,Potency,[5],inactive
CC1(C)CC[C@]2(C(=O)O[C@@H]3O[C@H](CO)[C@@H](O)[C@H](O)[C@H]3O)CC[C@]3(C)C(=CCC4[C@@]5(C)C[C@@H](O)[C@H](O)[C@](C)(C(=O)O)C5CC[C@]43C)C2C1O (stereo not given in full),Potency,[1],inactive
same,Potency,[2],inactive
same,Potency,[3],inactive
same,Potency,[4],inactive
same,Potency,[5],inactive
CC(C)c1cc(C(=O)N2CC[C@H](NC(=O)C3CC3)C2)n[nH]1,Potency,[1],inactive
same,Potency,[2],inactive
same,Potency,[3],inactive
same,Potency,[4],inactive
same,Potency,[5],inactive
Cc1nc2sc(C(=O)NCc3ccncc3)c(N)c2c(C)c1Cl,Potency,[1],inactive
same,Potency,[2],inactive
same,Potency,[3],inactive
same,Potency,[4],inactive
same,Potency,[5],inactive
CC(=O)C1=C(C)N(c2cccc(C(F)(F)F)c2)C(=O)N[C@H]1c1ccc(C#N)nc1,Potency,[1],inactive
same,"activity change, negative = inhibition",[2],-8.43% [at 11.6 µM]
same,"activity change, negative = thiol reactive",[3],33.4% [at 11.5 µM]
same,"activity, negative = inhibition",[4],-1.73% [at 11.6 µM]
same,redox activity (% of DA3003),[5],-3.41% [at 11.5 µM]
COC(=O)C1=COC(O[C@@H]2O[C@H](CO)[C@@H](O)[C@H](O)[C@H]2O)[C@H]2[C@@H]1[C@H](OC(=O)CCc1ccc(O)cc1)C[C@]2(C)O (stereo not given in full),Potency,[1],inactive
same,Potency,[2],inactive
same,Potency,[3],inactive
same,Potency,[4],inactive
same,Potency,[5],inactive
O=C(NCc1cccc(O)c1)c1cc2cc(F)ccc2[nH]1,Potency,[1],inactive
same,Potency,[2],inactive
same,Potency,[3],inactive
same,Potency,[4],inactive
same,Potency,[5],inactive
COC1CC(O[C@H]2CC[C@@]3(C)C(CCC4C3[C@H](OC(C)=O)[C@@H](OC(=O)/C=C/c3ccccc3)[C@]3(C)C(C(C)=O)CC[C@]43O)C2)OC(C)C1OC1CC(OC)C(OC2CC(OC)C(OC3OC(C)C(OC4OC(CO)C(O)C(O)C4O)C(OC)C3O)C(C)O2)C(C)O1 (stereo not given in full),"activity change, negative = inhibition",[1],-9.21% [at 9.73 µM]
same,outcome,[2],inactive [at 11.6 µM]
same,"activity change, negative = thiol reactive",[3],2.39% [at 11.5 µM]
same,"activity, negative = inhibition",[4],-1.88% [at 11.6 µM]
same,redox activity (% of DA3003),[5],-6.18% [at 11.5 µM]
CC1(O)CC(O)C2(O)C=COC(O[C@@H]3O[C@H](CO)[C@@H](O)[C@H](O)[C@H]3O)C12 (stereo not given in full),Potency,[1],inactive
same,Potency,[2],inactive
same,Potency,[3],11.7 µM (active)
same,Potency,[4],inactive
same,Potency,[5],inactive
CC1CC(O)C2(OC1=O)OC1C(O)C3C4CCC5CC(OC6OC(CO)C(O)C(O)C6OC6OC(C)C(O)C(O)C6O)CCC5(C)C4CCC3(C)C1C2C (stereo not given),Potency,[1],inactive
same,Potency,[2],inactive
same,Potency,[3],inactive
same,Potency,[4],inactive
same,Potency,[5],inactive
